Assay results: PubChem BioAssay AID1159580 (chemical genetic matrix, 2015)
The whole screen tested about 5,500 compounds, of which about 2,000 (36%) were called active. About 18% were inconclusive and are not listed. The list shows a part of the results. Values without a mark were called inactive. No stated cut-off is given here; in the data, active means normalized growth mostly below about 0.91 (no sharp cut-off); inconclusive means no clear call, values can overlap the other calls; inactive means mostly above about 0.92.

Assay: chemical genetic growth profiling, strain panel (AID 1159580);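 further: tested at 20 µM; growth read once vehicle control cultures reached saturation at 30 °C; 1 = growth at the plate median or of vehicle wells; lower values mean less growth of the strain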
Details: S. cerevisiae deletion strains, growth OD
[1] = locus YDL101C, strain DUN1, hits give low values
[2] = locus YHR030C, strain SLT2, hits give low values

Question: With `COc1ccccc1NC(=S)N/N=C\c1ccccc1O` as the compound, how does the normalized growth (locus YAR019C, strain CDC15, hits give low values) read?
Answer: 0.962

Question: What about the normalized growth (locus YBL105C, strain PKC1, hits give low values) of the same compound?
Answer: 0.968

Question: What about the normalized growth (locus YBR135W, strain CKS1, hits give low values) of the same compound?
Answer: 0.967

Question: What about the normalized growth (locus YBR136W, strain MEC1, hits give low values) of the same compound?
Answer: 0.965

Question: And the normalized growth (locus YBR160W, strain CDC28, hits give low values)?
Answer: 0.967

Question: And the normalized growth (locus YDL017W, strain CDC7, hits give low values)?
Answer: 0.967

Question: What about the normalized growth (locus YDL028C, strain MPS1, hits give low values) of the same compound?
Answer: 0.96

Question: And the normalized growth [1]?
Answer: 0.978

Question: And the normalized growth (locus YDL108W, strain KIN28, hits give low values)?
Answer: 0.954

Question: What about the normalized growth (locus YDL132W, strain cdc53, hits give low values) of the same compound?
Answer: 0.965

Question: What about the normalized growth (locus YDL214C, strain PRR2, hits give low values) of the same compound?
Answer: 0.941

Question: And the normalized growth (locus YDR052C, strain DBF4, hits give low values)?
Answer: 0.973

Question: And the normalized growth (locus YDR054C, strain cdc34, hits give low values)?
Answer: 0.957

Question: What about the normalized growth (locus YDR226W, strain ADK1, hits give low values) of the same compound?
Answer: 0.959

Question: And the normalized growth (locus YDR477W, strain SNF1, hits give low values)?
Answer: 0.938

Question: What about the normalized growth (locus YER123W, strain YCK3, hits give low values) of the same compound?
Answer: 0.928

Question: And the normalized growth (locus YER133W, strain GLC7, hits give low values)?
Answer: 0.942

Question: And the normalized growth (locus YFL009W, strain cdc4, hits give low values)?
Answer: 0.965

Question: What about the normalized growth (locus YFL029C, strain CAK1, hits give low values) of the same compound?
Answer: 0.953

Question: And the normalized growth (locus YFR003C, strain YPI1, hits give low values)?
Answer: 0.97

Question: What about the normalized growth (locus YFR019W, strain FAB1, hits give low values) of the same compound?
Answer: 0.976

Question: And the normalized growth (locus YFR028C, strain CDC14, hits give low values)?
Answer: 0.966

Question: And the normalized growth (locus YGR040W, strain KSS1, hits give low values)?
Answer: 0.939

Question: What about the normalized growth (locus YGR052W, strain FMP48, hits give low values) of the same compound?
Answer: 1.02

Question: What about the normalized growth (locus YGR092W, strain DBF2, hits give low values) of the same compound?
Answer: 0.891

Question: And the normalized growth [2]?
Answer: 0.903

Question: What about the normalized growth (locus YHR079C, strain IRE1, hits give low values) of the same compound?
Answer: 0.956

Question: What about the normalized growth (locus YHR082C, strain KSP1, hits give low values) of the same compound?
Answer: 0.964

Question: And the normalized growth (locus YHR205W, strain SCH9, hits give low values)?
Answer: 0.98

Question: And the normalized growth (locus YIL147C, strain SLN1, hits give low values)?
Answer: 0.961

Question: And the normalized growth (locus YJL095W, strain BCK1, hits give low values)?
Answer: 0.978

Question: What about the normalized growth (locus YJL128C, strain PBS2, hits give low values) of the same compound?
Answer: 0.957

Question: What about the normalized growth (locus YJL157C, strain FAR1, hits give low values) of the same compound?
Answer: 0.951

Question: And the normalized growth (locus YJR016C, strain ILV3, hits give low values)?
Answer: 0.979

Question: What about the normalized growth (locus YJR066W, strain TOR1 (second series), hits give low values) of the same compound?
Answer: 0.903

Question: And the normalized growth (locus YJR066W, strain TOR1, hits give low values)?
Answer: 0.942

Question: And the normalized growth (locus YKL048C, strain ELM1, hits give low values)?
Answer: 0.962

Question: What about the normalized growth (locus YKL067W, strain YNK1, hits give low values) of the same compound?
Answer: 0.955

Question: And the normalized growth (locus YKL101W, strain HSL1, hits give low values)?
Answer: 0.948

Question: And the normalized growth (locus YKL193C, strain SDS22, hits give low values)?
Answer: 0.964

Question: And the normalized growth (locus YKL203C, strain TOR2, hits give low values)?
Answer: 0.971

Question: And the normalized growth (locus YLR113W, strain HOG1, hits give low values)?
Answer: 0.955

Question: What about the normalized growth (locus YLR133W, strain CKI1, hits give low values) of the same compound?
Answer: 0.942

Question: And the normalized growth (locus YLR403W, strain SFP1, hits give low values)?
Answer: 0.916

Question: And the normalized growth (locus YML070W, strain DAK1, hits give low values)?
Answer: 0.973

Question: What about the normalized growth (locus YMR001C, strain CDC5, hits give low values) of the same compound?
Answer: 0.958

Question: And the normalized growth (locus YMR205C, strain PFK2 (second series), hits give low values)?
Answer: 0.959

Question: And the normalized growth (locus YMR277W, strain FCP1, hits give low values)?
Answer: 0.966

Question: What about the normalized growth (locus YNL006W, strain LST8, hits give low values) of the same compound?
Answer: 0.97

Question: What about the normalized growth (locus YNL020C, strain ARK1, hits give low values) of the same compound?
Answer: 0.955

Question: And the normalized growth (locus YNL161W, strain CBK1, hits give low values)?
Answer: 0.967

Question: What about the normalized growth (locus YNL183C, strain NPR1, hits give low values) of the same compound?
Answer: 0.975

Question: And the normalized growth (locus YNL207W, strain RIO2, hits give low values)?
Answer: 0.97

Question: And the normalized growth (locus YNL222W, strain SSU72, hits give low values)?
Answer: 0.967

Question: And the normalized growth (locus YNL307C, strain MCK1 (second series), hits give low values)?
Answer: 0.949

Question: What about the normalized growth (locus YOL078W, strain AVO1, hits give low values) of the same compound?
Answer: 0.968

Question: What about the normalized growth (locus YOL136C, strain PFK27, hits give low values) of the same compound?
Answer: 0.967

Question: And the normalized growth (locus YOR061W, strain CKA2, hits give low values)?
Answer: 0.931

Question: What about the normalized growth (locus YOR119C, strain RIO1, hits give low values) of the same compound?
Answer: 0.941

Question: And the normalized growth (locus YOR231W, strain MKK1, hits give low values)?
Answer: 0.967

Question: And the normalized growth (locus YOR329C, strain SCD5, hits give low values)?
Answer: 0.969

Question: And the normalized growth (locus YPL031C, strain PHO85, hits give low values)?
Answer: 0.93

Question: What about the normalized growth (locus YPL153C, strain RAD53, hits give low values) of the same compound?
Answer: 0.937

Question: And the normalized growth (locus YPL204W, strain HRR25, hits give low values)?
Answer: 0.941

Question: What about the normalized growth (locus YPL209C, strain IPL1, hits give low values) of the same compound?
Answer: 0.967

Question: What about the normalized growth (locus YPL256C, strain CLN2, hits give low values) of the same compound?
Answer: 0.929

Question: What about the normalized growth (locus YPR025C, strain CCL1, hits give low values) of the same compound?
Answer: 0.968

Question: What about the normalized growth (locus YPR106W, strain ISR1, hits give low values) of the same compound?
Answer: 0.969

Question: And the normalized growth (locus YPR111W, strain DBF20, hits give low values)?
Answer: 0.978

Question: What about the normalized growth (strain NNK1, hits give low values) of the same compound?
Answer: 0.986

Question: What about the normalized growth (strain TSCII, hits give low values) of the same compound?
Answer: 0.969

Question: What does the source list for `Cc1cc(Br)c(NC(=O)C(Cl)(Cl)Cl)c(Br)c1`?
Answer: normalized growth (locus YAL013W, strain DEP1, hits give low values): 0.917 (active); normalized growth (locus YBR229C, strain ROT2, hits give low values): 0.911 (active); normalized growth [1]: 0.936; normalized growth (locus YDR150W, strain NUM1, hits give low values): 0.909; normalized growth (locus YEL061C, strain CIN8, hits give low values): 0.93; normalized growth (locus YGR078C, strain PAC10, hits give low values): 0.905 (active); normalized growth [2]: 0.592 (active); normalized growth (locus YHR087W, strain rtc3, hits give low values): 0.899 (active); normalized growth (locus YJR043C, strain POL32, hits give low values): 0.927; normalized growth (locus YJR075W, strain HOC1, hits give low values): 0.923; normalized growth (locus YKL190W, strain CNB1, hits give low values): 0.958; normalized growth (locus YLR039C, strain RIC1, hits give low values): 0.538 (active); normalized growth (locus YLR058C, strain SHM2 (second series), hits give low values): 0.907 (active); normalized growth (locus YLR085C, strain ARP6, hits give low values): 0.73 (active); normalized growth (locus YLR262C, strain YPT6, hits give low values): 0.579 (active); normalized growth (locus YML094W, strain GIM5, hits give low values): 0.944; normalized growth (locus YMR219W, strain ESC1, hits give low values): 0.933 (active); normalized growth (locus YMR263W, strain SAP30, hits give low values): 0.96; normalized growth (locus YMR307W, strain GAS1, hits give low values): 0.648 (active); normalized growth (locus YNL153C, strain GIM3, hits give low values): 0.947; normalized growth (locus YNL298W, strain CLA4 (second series), hits give low values): 0.875; normalized growth (locus YNL322C, strain KRE1, hits give low values): 0.94 (active); normalized growth (locus YNR030W, strain Alg12, hits give low values): 0.938; normalized growth (locus YOL006C, strain TOP1, hits give low values): 0.615 (active); normalized growth (locus YPL055C, strain LGE1, hits give low values): 0.919; normalized growth (locus YPL241C, strain CIN2, hits give low values): 0.939; normalized growth (locus YPR135W, strain CTF4, hits give low values): 0.736
